According to PubChem BioAssay (NCI):
“And” between values parts separate entries of the source, which are not always exact repeats. Equal values may be shown once. About 83,000 compounds went through this panel and 20% of them were active in at least one assay; those are over-represented in the sample as a whole.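 Testing used 96-well plates and a 48-hour single-concentration exposure. Example: -40 means 40% of the starting cells died.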 Some compounds were tested as several samples or in several runs, with calls that do not always agree. The source made the active and inactive calls. The calls were made as follows: active = growth percent below 10; inactive = the rest. Where a SMILES comes first, the peptide text is derived from it. [ ]: non-standard residue; d: D form. ξ: configuration not given here. ξV = CC(C)C(N)C(=O)O

Experiments:
Experiment in all cases: NCI-60 one-dose screen, 48 h (100 = growth as untreated, 0 = no growth, -100 = all killed)
[1] = tested on: NCI-H23 lung
[2] = tested on: NCI-H226 lung
[3] = tested on: NCI-H322M lung
[4] = tested on: HOP-62 NSCLC
[5] = tested on: NCI-H460 lung
[6] = tested on: HOP-92 NSCLC
[7] = tested on: NCI-H522 lung
[8] = tested on: A549/ATCC NSCLC
[9] = tested on: 786-0 renal
[10] = tested on: COLO 205 colon
[11] = tested on: DU-145 prostate
[12] = tested on: K-562 leukemia
[13] = tested on: MALME-3M melanoma
[14] = tested on: MDA-MB-231 breast
[15] = tested on: RXF 393 renal
[16] = tested on: SF-268 CNS
[17] = tested on: SF-295 CNS
[18] = tested on: SF-539 CNS
[19] = tested on: UACC-257 melanoma
[20] = tested on: M14 melanoma

Measured: growth

COc1cccc2c1C(=O)c1c(O)c3c(c(O)c1C2=O)C[C@@](O)(C(=O)CO)C[C@@H]3OC1CC(N)C(O)C(C)O1 (stereo partly drawn)
inactive: [1]; 0.0025 µM 90% | [1]; 1 µM 28.2% | [1]; 2.5 µM 33.1% | [1]; 10 µM 33.3% | [2]; 0.0025 µM 84% | [2]; 2.5 µM 23.1% | [3]; 0.0025 µM 86.8% | [3]; 1 µM 63.4% | [3]; 2.5 µM 101% | [3]; 10 µM 13.9% | [4]; 0.0025 µM 88.3% | [4]; 2.5 µM 31.5% | [5]; 0.0025 µM 73.4% | [6]; 0.0025 µM 85.2% | [6]; 2.5 µM 51% | [7]; 0.0025 µM 78.3% | [8]; 0.0025 µM 73% | [8]; 1 µM 33.7% | [8]; 2.5 µM 36.5% | [9]; 0.0025 µM 84.4% | [9]; 2.5 µM 26.8% | [10]; 0.0025 µM 85.8% | [10]; 1 µM 53.8% | [10]; 2.5 µM 56.7% | [11]; 10 µM 13.2% | [12]; 0.0025 µM 107% | [12]; 1 µM 32.8% | [12]; 2.5 µM 28.1% | [13]; 0.0025 µM 79.3% | [13]; 2.5 µM 30% | [14]; 0.0025 µM 124% | [14]; 1 µM 71% | [14]; 2.5 µM 82.1% | [15]; 0.0025 µM 107% | [16]; 0.0025 µM 97% | [16]; 1 µM 41% | [16]; 2.5 µM 16.7% | [17]; 0.0025 µM 95.8% | [18]; 0.0025 µM 97.1% | [18]; 1 µM 36.5% | [18]; 2.5 µM 32.3% | [19]; 0.0025 µM 90% | [19]; 1 µM 28.3% | [19]; 2.5 µM 42.8% | [20]; 0.0025 µM 90.9% | [20]; 1 µM 16.6% | [20]; 2.5 µM 50.9%
active: [2]; 10 µM -18.3% | [4]; 10 µM 6.93% | [5]; 1 µM -31.1% | [5]; 2.5 µM 9.19% | [5]; 10 µM 0.571% | [6]; 10 µM -22.8% | [7]; 1 µM -10.4% | [7]; 10 µM -38% | [8]; 10 µM -30.5% | [9]; 1 µM -14.3% | [9]; 10 µM 4.5% | [10]; 10 µM -47.4% | [11]; 2.5 µM -33.2% | [12]; 10 µM 2.13% | [13]; 1 µM -17.2% | [13]; 10 µM -80.1% | [14]; 10 µM 3.79% | [15]; 10 µM -28.5% | [16]; 10 µM -4.32% | [17]; 1 µM 2.06% | [17]; 2.5 µM -1.94% | [17]; 10 µM -27.6% | [18]; 10 µM -50.3% | [19]; 10 µM 3.46%

O=C(C(=Cc1ccccc1)C(=O)c1ccccc1)c1ccccc1
inactive: [1]; 10 µM 66.7% and 95.2% | [2]; 10 µM 68.4% and 97.7% | [3]; 10 µM 89.6% and 110% | [4]; 10 µM 102% | [5]; 10 µM 33.3% and 96.3% | [6]; 10 µM 65.7% and 84.3% | [7]; 10 µM unless noted 75.2% and 68.9% | [8]; 10 µM 81.6% and 83.1% | [9]; 10 µM 73.5% and 97.3% | [10]; 10 µM 124% | [11]; 10 µM unless noted 61.3% and 102% | [12]; 10 µM 35.5% and 93.8% | [13]; 10 µM 88.4% and 108% | [14]; 10 µM 70.5% and 74.8% | [15]; 10 µM unless noted 66.5% and 98.8% | [16]; 10 µM 58.5% and 83.3% | [17]; 10 µM 65.4% and 97.7% | [18]; 10 µM 72.9% and 96.9% | [19]; 10 µM 73% and 83.7% | [20]; 10 µM 47.5%

CC(C)C(NC(=O)CN)C(=O)O (stereo not drawn) (H-Gly-[ξV]-OH)
inactive: [1]; 10 µM 101% and 106% | [2]; 10 µM 102% and 100% | [3]; 10 µM 100% and 105% | [4]; 10 µM 106% and 98% | [5]; 10 µM 113% and 103% | [6]; 10 µM 102% | [7]; 10 µM unless noted 95.9% and 89.7% | [8]; 10 µM 95% and 99.2% | [9]; 10 µM 95.1% and 106% | [10]; 10 µM 117% and 113% | [11]; 10 µM unless noted 107% and 110% | [12]; 10 µM 92.9% and 104% | [13]; 10 µM 101% and 99.8% | [14]; 10 µM 106% | [15]; 10 µM unless noted 104% and 108% | [16]; 10 µM 104% and 101% | [17]; 10 µM 97.4% and 101% | [18]; 10 µM 103% and 106% | [19]; 10 µM 110% and 101% | [20]; 10 µM 105% and 108%

Nc1nc(=S)c2ncn(C3OC(CO)C(O)C3O)c2[nH]1 (stereo not drawn)
96.7% (inactive) and -12% (active): [7]; 10 µM unless noted
108% (inactive) and -8.38% (active): [15]; 10 µM unless noted
inactive: [1]; 10 µM 102% and 25.8% | [2]; 10 µM 113% and 35.5% | [3]; 10 µM 128% and 64.3% | [4]; 10 µM 106% and 35.4% | [6]; 10 µM 29.5% | [8]; 10 µM 92.9% and 27.9% | [9]; 10 µM 103% and 22.2% | [10]; 10 µM 155% and 12.4% | [11]; 10 µM unless noted 108% and 23.2% | [12]; 10 µM 108% | [13]; 10 µM 170% and 15% | [14]; 10 µM 105% and 26.1% | [16]; 10 µM 101% and 34.5% | [17]; 10 µM 109% and 18.3% | [18]; 10 µM 107% and 22.3% | [19]; 10 µM 98.9% and 31.5% | [20]; 10 µM 109% and 15.5%
120% (inactive) and 9.3% (active): [5]; 10 µM

CC1=CC(C)=Nc2ccc(Cl)cc2N1
inactive: [1]; 10 µM 94.1% | [2]; 10 µM 97.6% | [3]; 10 µM 102% | [4]; 10 µM 105% | [5]; 10 µM 101% | [6]; 10 µM 96.9% | [7]; 10 µM unless noted 103% | [8]; 10 µM 114% | [9]; 10 µM 106% | [10]; 10 µM 106% | [11]; 10 µM unless noted 106% | [12]; 10 µM 90.3% | [13]; 10 µM 96.9% | [14]; 10 µM 110% | [15]; 10 µM unless noted 113% | [16]; 10 µM 98.9% | [17]; 10 µM 107% | [18]; 10 µM 100% | [19]; 10 µM 104% | [20]; 10 µM 102%

COC1OCC(O)C(O)C1O (stereo not drawn)
inactive: [1]; 10 µM 98.3% | [2]; 10 µM 108% | [3]; 10 µM 99.8% | [4]; 10 µM 102% | [5]; 10 µM 104% | [6]; 10 µM 103% | [7]; 10 µM unless noted 97.5% | [8]; 10 µM 101% | [9]; 10 µM 101% | [10]; 10 µM 107% | [11]; 10 µM unless noted 105% | [12]; 10 µM 104% | [13]; 10 µM 103% | [14]; 10 µM 110% | [15]; 10 µM unless noted 106% | [16]; 10 µM 98.4% | [17]; 10 µM 105% | [18]; 10 µM 107% | [20]; 10 µM 101%

Cc1cc(NS(=O)(=O)c2ccc(N=Nc3cc(N=Nc4ccc(S(=O)(=O)Nc5cc(C)nc(C)n5)cc4)c4c(NC(=O)C(Cl)Cl)cccc4c3OC(=O)C(Cl)Cl)cc2)nc(C)n1 (tested in a mixture with another compound)
inactive: [1]; 10 µM 107% | [2]; 10 µM 94.6% and 96.1% | [3]; 10 µM 94.9% and 87.3% | [4]; 10 µM 102% and 103% | [5]; 10 µM 109% and 103% | [6]; 10 µM 99% and 120% | [8]; 10 µM 98.9% and 95.2% | [9]; 10 µM 111% and 115% | [10]; 10 µM 109% and 113% | [11]; 10 µM unless noted 118% and 110% | [12]; 10 µM 108% and 117% | [13]; 10 µM 101% and 94% | [14]; 10 µM 81.8% and 68.1% | [15]; 10 µM unless noted 110% and 93% | [16]; 10 µM 108% and 115% | [17]; 10 µM 86.2% | [18]; 10 µM 99.3% and 108% | [19]; 10 µM 101% and 92.8% | [20]; 10 µM 113% and 111%
86.1% (inactive) and 3.96% (active): [7]; 10 µM unless noted

O=C1C=CC(=CC=C2C=CN(CCCCCCCCCCCO)C=C2)C=C1
inactive: [1]; 10 µM 20% | [2]; 10 µM 59.6% | [3]; 10 µM 92.4% | [4]; 10 µM 44.5% | [5]; 10 µM 17.5% | [6]; 10 µM 24% | [7]; 10 µM unless noted 18.2% | [8]; 10 µM 46.3% | [9]; 10 µM 67.2% | [11]; 10 µM unless noted 44.3% | [12]; 10 µM 24.7% | [13]; 10 µM 41.6% | [15]; 10 µM unless noted 69.2% | [17]; 10 µM 45.3% | [18]; 10 µM 41.4% | [20]; 10 µM 45.4%
active: [10]; 10 µM -42.6% | [19]; 10 µM 4%

CN1CCN(CCCN2c3ccccc3Sc3ccc(C(F)(F)F)cc32)CC1
active: [10]; 10 µM -79% | [12]; 10 µM -11.9% | [13]; 10 µM -10.5% | [19]; 10 µM -59.5% | [20]; 10 µM -74%
inactive: [1]; 10 µM 69.9% | [2]; 10 µM 101% | [3]; 10 µM 69.7% | [4]; 10 µM 61.8% | [5]; 10 µM 33.6% | [7]; 10 µM unless noted 73% | [8]; 10 µM 59.4% | [9]; 10 µM 37.2% | [11]; 10 µM unless noted 70.4% | [14]; 10 µM 52.7% | [15]; 10 µM unless noted 37% | [16]; 10 µM 63.5% | [17]; 10 µM 42.9%

CCCCCCCCCCCC[N+](C)(C)Cc1ccccc1
inactive: [1]; 10 µM 23.8% | [2]; 10 µM 55% | [3]; 10 µM 87.7% | [4]; 10 µM 28% | [5]; 10 µM 71.9% | [8]; 10 µM 70.9% | [9]; 10 µM 28.1% | [10]; 10 µM 15.7% | [11]; 10 µM unless noted 24.8% | [14]; 10 µM 25.3% | [17]; 10 µM 46.3% | [18]; 10 µM 53.6%
active: [7]; 10 µM unless noted -4.63% | [12]; 10 µM -5.13% | [13]; 10 µM -19.2% | [15]; 10 µM unless noted -38.7% | [16]; 10 µM 8.3% | [19]; 10 µM 2.24% | [20]; 10 µM 7.19%

Cc1cc(O)c(C(C)C)cc1Cl
inactive: [1]; 10 µM 106% | [2]; 10 µM 96.7% | [3]; 10 µM 96.9% | [4]; 10 µM 95.7% | [5]; 10 µM 99.1% | [6]; 10 µM 99.9% | [7]; 10 µM unless noted 101% | [9]; 10 µM 101% | [10]; 10 µM 107% | [11]; 10 µM unless noted 101% | [12]; 10 µM 96.8% | [13]; 10 µM 109% | [14]; 10 µM 104% | [15]; 10 µM unless noted 120% | [16]; 10 µM 99.3% | [17]; 10 µM 100% | [18]; 10 µM 105% | [20]; 10 µM 101%
